Common to all, as to set-up: scale not given: direction of the effect not stated beside the values
In assay [1] the target is Protein translocase subunit SecA (Escherichia coli (strain K12)) (UniProt P10408). Put plainly: Assay to Identify E. coli SecA ATPase Inhibitors. The format is functional. The note with it: 30 µM.
The target in assay [2] is T1, Ubiquitin-activating enzyme e1, putative (Leishmania donovani (strain BPK282A1)) (UniProt E9BSI1).
T1 sequence (whole entry): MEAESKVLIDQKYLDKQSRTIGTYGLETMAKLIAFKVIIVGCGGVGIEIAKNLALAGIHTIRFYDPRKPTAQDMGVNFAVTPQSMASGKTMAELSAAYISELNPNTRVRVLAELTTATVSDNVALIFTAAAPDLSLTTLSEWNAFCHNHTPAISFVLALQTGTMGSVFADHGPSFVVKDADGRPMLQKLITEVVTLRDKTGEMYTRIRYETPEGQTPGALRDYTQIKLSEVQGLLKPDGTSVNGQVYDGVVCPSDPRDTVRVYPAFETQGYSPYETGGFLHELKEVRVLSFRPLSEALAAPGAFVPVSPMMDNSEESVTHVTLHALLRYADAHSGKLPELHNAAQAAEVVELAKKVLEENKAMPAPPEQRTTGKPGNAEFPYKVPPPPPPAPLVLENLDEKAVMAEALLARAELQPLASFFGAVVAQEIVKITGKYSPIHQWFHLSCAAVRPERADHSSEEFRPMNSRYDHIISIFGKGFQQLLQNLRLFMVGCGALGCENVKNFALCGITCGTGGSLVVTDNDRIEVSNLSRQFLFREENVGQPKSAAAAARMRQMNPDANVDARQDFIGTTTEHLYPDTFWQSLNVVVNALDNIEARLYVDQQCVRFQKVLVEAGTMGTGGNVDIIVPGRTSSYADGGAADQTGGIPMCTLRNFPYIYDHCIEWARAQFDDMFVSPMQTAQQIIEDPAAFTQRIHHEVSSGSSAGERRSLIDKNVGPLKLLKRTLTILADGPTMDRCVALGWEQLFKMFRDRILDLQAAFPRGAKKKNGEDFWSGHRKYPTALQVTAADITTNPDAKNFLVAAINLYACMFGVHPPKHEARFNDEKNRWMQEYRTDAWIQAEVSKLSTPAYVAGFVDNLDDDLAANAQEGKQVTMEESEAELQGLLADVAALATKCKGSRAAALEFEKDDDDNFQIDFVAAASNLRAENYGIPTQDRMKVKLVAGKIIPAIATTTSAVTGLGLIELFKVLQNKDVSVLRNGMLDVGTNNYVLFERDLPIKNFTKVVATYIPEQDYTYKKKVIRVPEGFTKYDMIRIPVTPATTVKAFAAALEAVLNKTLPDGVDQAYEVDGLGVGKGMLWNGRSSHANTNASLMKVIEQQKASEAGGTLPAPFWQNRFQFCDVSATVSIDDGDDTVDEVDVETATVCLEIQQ
Put plainly: Leishmania donovani Ubiquitin Activating Enzyme (LdE1). The format is functional. The note with it: 30 µM.

In assay [3] the target is AMP-activated protein kinase, AMPK (Homo sapiens) (UniProt P54646+O43741+P54619+Q9UGJ0+Q9Y478+Q13131+Q9UGI9). Put plainly: AMP-dependent Kinase enzyme assay. An in vitro enzyme assay that detects ADP turnover that is directly proportional to AMPK activity. This uses naive AMPK that is activated during the assay with MK-8722. Format: functional. The conditions noted are these: 30 µM.

The target of assay [4] is Sialic acid-binding Ig-like lectin 9 (Homo sapiens) (UniProt Q9Y336). Put plainly: Hs-Siglec9 ALPHAscreen SOP 20170721. The note with it: 10 µM.
Another assay concerns Trypanosoma cruzi. Put plainly: Trypanosoma cruzi phosphomannomutase and mannose-1-phosphate guanylyltransferase assay. The note with it: 10 µM. Format: functional.
Assay [5] concerns the target T2, Arginase-2, mitochondrial (Homo sapiens) (UniProt P78540).
T2 sequence (whole entry): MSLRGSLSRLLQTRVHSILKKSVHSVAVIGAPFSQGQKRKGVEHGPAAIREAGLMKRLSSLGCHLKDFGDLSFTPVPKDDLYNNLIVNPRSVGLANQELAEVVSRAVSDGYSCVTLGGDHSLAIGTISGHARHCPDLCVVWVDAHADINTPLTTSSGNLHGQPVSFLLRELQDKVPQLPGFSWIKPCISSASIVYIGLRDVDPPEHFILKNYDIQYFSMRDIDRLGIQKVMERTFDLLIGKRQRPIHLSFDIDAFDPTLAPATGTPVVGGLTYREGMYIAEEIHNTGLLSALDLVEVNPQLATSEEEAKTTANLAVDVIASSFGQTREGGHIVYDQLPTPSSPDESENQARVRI
Nature of the assay: in vitro enzyme assay to detect the production of urea directly proportional to the activity of Arginase II. Note: in the data most compounds retested in dose-response had high values. The format is functional. The note with it: 33.3 µM.

Assay [6] addresses T3, Proteasome subunit beta (Trypanosoma cruzi) (UniProt O96673).
T3 sequence (whole entry): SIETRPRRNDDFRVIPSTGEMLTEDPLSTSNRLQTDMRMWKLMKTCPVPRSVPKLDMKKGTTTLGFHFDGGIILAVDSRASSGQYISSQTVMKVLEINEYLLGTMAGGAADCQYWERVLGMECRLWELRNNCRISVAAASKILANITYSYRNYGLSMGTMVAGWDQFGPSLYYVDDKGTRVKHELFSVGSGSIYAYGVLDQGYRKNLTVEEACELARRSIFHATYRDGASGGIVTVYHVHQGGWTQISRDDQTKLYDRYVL
Put plainly: Trypanosoma cruzi proteasome chymotrypsin-like activity (TcProtChymo) assay. Note: in the data most compounds retested in dose-response had high values. The note with it: 9.37 µM. The format is functional.

The species entered for another assay is Homo sapiens. Nature of the assay: To identify inhibition of the IFN signalling (Jak-Stat) pathway via expression of an eGFP reporter gene under the control of an IFN-stimulated response element (ISRE) containing MxA promoter. The conditions noted are these: 30 µM. The format is functional. Background: A reporter such as luciferase makes a cellular process visible.

The target of assay [7] is T4, Tyrosyl-tRNA synthetase, putative (Trypanosoma cruzi (strain CL Brener)) (UniProt Q4DSP6).
T4 sequence (whole entry): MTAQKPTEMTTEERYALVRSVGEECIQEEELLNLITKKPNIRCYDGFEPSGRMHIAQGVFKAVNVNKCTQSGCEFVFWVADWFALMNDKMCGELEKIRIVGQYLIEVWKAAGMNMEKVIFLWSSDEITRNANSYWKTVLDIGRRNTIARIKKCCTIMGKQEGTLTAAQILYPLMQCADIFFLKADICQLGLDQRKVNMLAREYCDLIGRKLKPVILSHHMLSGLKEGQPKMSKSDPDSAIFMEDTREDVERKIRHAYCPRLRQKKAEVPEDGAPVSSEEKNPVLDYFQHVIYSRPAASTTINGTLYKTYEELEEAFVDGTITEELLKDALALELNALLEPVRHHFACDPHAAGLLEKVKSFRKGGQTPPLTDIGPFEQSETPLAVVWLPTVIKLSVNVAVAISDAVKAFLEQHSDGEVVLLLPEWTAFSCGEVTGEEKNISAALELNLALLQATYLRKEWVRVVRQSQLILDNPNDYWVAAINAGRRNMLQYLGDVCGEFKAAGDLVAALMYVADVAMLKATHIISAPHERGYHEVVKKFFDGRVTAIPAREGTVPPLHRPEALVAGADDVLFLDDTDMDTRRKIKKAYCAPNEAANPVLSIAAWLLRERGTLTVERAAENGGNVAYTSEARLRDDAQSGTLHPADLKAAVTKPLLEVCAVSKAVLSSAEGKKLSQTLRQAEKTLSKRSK
Put plainly: Trypanosoma cruzi tyrosyl tRNA synthetase (TcYRS) _High Tyrosine SOP. Note: in the data most compounds retested in dose-response had high values. The note with it: 30 µM. The format is functional.

Assay [8] concerns the target T4, Tyrosyl-tRNA synthetase, putative (Trypanosoma cruzi (strain CL Brener)). Put plainly: Trypanosoma cruzi tyrosyl tRNA synthetase (TcYRS) SOP. Format: functional. The note with it: 30 µM.
Assay [9] concerns the target Chromo domain-containing protein 1 (Saccharomyces cerevisiae (strain ATCC 204508 / S288c) (Baker's yeast)) (UniProt P32657). Nature of the assay: ScCHD-1 Enzyme Inhibition Assay. Note: in the data most compounds retested in dose-response had high values. Format: functional. The note with it: 30 µM.

Molecules are shown by their SMILES. For some assays here: Results with a measured potency or affinity are listed apart.

Chain of Chromo domain-containing protein 1 (Saccharomyces cerevisiae (strain ATCC 204508 / S288c) (Baker's yeast)) (P32657 whole entry, the tested form may be a part): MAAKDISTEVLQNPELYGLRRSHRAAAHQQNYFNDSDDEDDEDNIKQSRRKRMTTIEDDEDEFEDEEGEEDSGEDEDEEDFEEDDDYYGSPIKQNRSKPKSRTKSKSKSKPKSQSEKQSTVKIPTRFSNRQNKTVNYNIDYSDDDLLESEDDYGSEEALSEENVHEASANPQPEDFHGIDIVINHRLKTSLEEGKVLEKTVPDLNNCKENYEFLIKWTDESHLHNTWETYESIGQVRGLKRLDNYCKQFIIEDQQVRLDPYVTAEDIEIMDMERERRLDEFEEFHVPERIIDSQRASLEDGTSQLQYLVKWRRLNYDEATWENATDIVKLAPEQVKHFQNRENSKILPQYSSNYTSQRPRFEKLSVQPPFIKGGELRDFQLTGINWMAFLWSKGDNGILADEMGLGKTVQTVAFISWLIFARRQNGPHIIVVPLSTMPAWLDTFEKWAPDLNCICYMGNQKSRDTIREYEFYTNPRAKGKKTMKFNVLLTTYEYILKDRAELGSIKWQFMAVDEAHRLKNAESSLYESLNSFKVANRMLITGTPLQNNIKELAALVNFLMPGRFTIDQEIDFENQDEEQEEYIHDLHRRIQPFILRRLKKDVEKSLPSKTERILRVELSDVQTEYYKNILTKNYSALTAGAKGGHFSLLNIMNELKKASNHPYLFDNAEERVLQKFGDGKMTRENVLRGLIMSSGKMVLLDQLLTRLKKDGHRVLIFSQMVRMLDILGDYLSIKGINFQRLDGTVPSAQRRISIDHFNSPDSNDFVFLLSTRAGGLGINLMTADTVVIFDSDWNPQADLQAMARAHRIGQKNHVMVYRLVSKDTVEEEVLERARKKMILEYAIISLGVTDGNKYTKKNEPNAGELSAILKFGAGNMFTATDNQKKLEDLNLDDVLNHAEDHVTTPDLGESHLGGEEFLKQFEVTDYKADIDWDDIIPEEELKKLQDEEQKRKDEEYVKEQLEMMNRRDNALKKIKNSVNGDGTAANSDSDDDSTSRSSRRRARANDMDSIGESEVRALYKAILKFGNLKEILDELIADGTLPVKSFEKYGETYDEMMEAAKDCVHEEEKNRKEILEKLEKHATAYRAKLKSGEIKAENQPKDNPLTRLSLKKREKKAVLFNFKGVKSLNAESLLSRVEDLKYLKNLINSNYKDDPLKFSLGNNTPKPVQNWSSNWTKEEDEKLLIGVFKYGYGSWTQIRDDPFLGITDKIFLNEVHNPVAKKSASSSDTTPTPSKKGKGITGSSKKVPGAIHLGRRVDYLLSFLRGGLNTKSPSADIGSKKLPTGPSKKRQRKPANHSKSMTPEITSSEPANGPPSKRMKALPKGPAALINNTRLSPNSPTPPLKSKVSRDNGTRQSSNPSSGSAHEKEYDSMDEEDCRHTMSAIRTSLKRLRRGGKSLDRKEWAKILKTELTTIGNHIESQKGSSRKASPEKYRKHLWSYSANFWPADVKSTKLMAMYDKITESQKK
Chain of Protein translocase subunit SecA (Escherichia coli (strain K12)) (P10408 whole entry): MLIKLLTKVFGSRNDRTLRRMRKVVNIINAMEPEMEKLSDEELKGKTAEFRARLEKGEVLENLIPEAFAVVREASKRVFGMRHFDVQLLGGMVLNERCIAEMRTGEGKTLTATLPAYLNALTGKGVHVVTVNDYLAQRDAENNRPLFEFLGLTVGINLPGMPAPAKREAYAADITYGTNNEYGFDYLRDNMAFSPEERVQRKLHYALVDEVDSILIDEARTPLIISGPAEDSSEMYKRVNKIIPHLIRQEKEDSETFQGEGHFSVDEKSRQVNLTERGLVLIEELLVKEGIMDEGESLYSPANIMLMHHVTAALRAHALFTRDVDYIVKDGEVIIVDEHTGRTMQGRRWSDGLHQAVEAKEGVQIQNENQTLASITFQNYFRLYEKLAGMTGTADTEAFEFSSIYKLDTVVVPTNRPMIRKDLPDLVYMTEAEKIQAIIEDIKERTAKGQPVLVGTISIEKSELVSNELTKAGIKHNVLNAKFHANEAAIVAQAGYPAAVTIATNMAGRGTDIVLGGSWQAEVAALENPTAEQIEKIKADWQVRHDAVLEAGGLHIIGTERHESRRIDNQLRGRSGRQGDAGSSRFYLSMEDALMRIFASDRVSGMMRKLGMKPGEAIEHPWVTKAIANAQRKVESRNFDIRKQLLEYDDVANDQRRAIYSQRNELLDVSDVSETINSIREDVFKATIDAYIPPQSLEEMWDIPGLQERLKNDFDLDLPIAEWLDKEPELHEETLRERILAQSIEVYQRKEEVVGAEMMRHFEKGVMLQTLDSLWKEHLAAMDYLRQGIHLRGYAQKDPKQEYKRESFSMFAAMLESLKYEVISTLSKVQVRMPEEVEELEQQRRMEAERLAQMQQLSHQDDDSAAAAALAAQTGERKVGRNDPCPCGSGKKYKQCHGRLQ
Chain of Sialic acid-binding Ig-like lectin 9 (Homo sapiens) (Q9Y336 whole entry): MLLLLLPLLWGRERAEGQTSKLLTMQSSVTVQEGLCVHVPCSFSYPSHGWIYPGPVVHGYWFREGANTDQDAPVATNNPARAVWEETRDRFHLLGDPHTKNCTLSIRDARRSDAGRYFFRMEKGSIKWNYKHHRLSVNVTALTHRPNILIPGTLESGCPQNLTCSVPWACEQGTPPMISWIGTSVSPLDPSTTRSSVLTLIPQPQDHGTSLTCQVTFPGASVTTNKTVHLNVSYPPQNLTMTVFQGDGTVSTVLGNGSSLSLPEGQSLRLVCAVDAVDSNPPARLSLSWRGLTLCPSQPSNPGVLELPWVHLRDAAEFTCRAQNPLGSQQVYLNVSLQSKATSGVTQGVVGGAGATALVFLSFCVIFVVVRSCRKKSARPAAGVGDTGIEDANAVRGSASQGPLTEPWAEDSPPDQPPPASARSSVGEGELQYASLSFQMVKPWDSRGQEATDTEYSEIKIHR

For `C[S+]([O-])c1nncn1CC(=O)c1ccc(Cl)c(Cl)c1` (stereo not given), the Percent Effect in assay [1] was -5.28%; in assay [2] it was 8.11%; in [3], -4.71%; in assay [4], 15.3%; with Trypanosoma cruzi, 5.57%; in assay [5], 2.73%. The Percent Effect is 4.38% in assay [6]; -5.62% in the assay listed under Homo sapiens; -4.3% in [7]; 1.24% in [8]; -5.11% in assay [9].

Consider `Cc1ccc(-c2nc(CN3CCN(S(=O)(=O)N(C)C)CC3)cs2)o1`, for which the Percent Effect is 1.85% in [1]; 3.8% in [2]; 3.49% in assay [3]; -3.53% in assay [4]; -3.79% in the assay on Trypanosoma cruzi; 1.94% in [5]. Besides, the Percent Effect was 20.9% in assay [6]; 43.8% in the assay filed under Homo sapiens; 8.33% in assay [7]; 12.7% in [8]; -19.4% in [9].

In the case of `COc1ccc(C)cc1CN1CCCC1c1noc(C2CC2)n1` (stereo not given), the Percent Effect was -1.46% in assay [1]; -2.7% in [2]; -7.59% in assay [3]; -1.73% in assay [4]; 5.85% in the assay on Trypanosoma cruzi; -9.8% in assay [5]. The Percent Effect in assay [6] was 18.7%; in the assay listed under Homo sapiens it was 67.4%; in assay [7], 9.9%; in assay [8], 18.3%; in assay [9], -3.74%.

In the case of `O=C(CC1CCCC1)NCCn1ccc(-c2ccccn2)n1`, the Percent Effect is -2.17% in assay [1]; 2.6% in [2]; 9.65% in [3]; 12% in assay [4]; -3.85% in the assay with Trypanosoma cruzi; 0.645% in assay [5]. The Percent Effect was -2.09% in [6]; -8.59% in the assay filed under Homo sapiens; 2.12% in [7]; 6.41% in assay [8]; -2.03% in assay [9].

`Cc1cnn(CC2CCCN2C(=O)CCc2c(C)noc2Cl)c1` (stereo not given): the Percent Effect in assay [1] was -2.86%; in [2], -2.63%; in assay [3] it was 5.68%; in assay [4], -4.15%; with Trypanosoma cruzi, 7.11%; in assay [5] it was 4.73%. In addition, the Percent Effect in [6] was 13.5%; in the assay listed under Homo sapiens it was -23.3%; in assay [7], 5.32%; in [8], 5.2%; in assay [9] it was 1.72%.

Take `CCOc1cccc2c1OCC(C(=O)NS(=O)(=O)Cc1ccccc1)=C2`: the Percent Effect was -2.71% in assay [1]; 0% in assay [2]; 1.17% in [3]; -4.5% in assay [4]; -8.59% in the assay on Trypanosoma cruzi; 24.9% in assay [5]. For the same compound, the Percent Effect in assay [6] was 2.52%; in the assay listed under Homo sapiens it was 24.4%; in assay [7], -10.3%; in assay [8], -6.17%; in assay [9], -6.55%.

Regarding `Cn1cc(CN2CC[C@H]3OCC[C@@H](C(=O)N4CCCCO4)[C@@H]3C2)cn1`, the Percent Effect in assay [1] was -3.19%; in assay [2] it was 9.33%; in assay [3] it was -0.147%; in assay [4], 1.18%; in the assay on Trypanosoma cruzi it was -0.982%; in [5], -6.51%. For the same compound, the Percent Effect in assay [6] was 11.3%; in the assay filed under Homo sapiens it was 6.18%; in assay [7], 2.12%; in [8], 7.69%; in assay [9] it was -4.05%.

Take `CN(Cc1cnn(C)c1)C(=O)NC1CCC(O)CC1` (stereo not given): the Percent Effect in assay [1] is -2.67%; in assay [2], 4.17%; in [3], -6.32%; in assay [4], 15.8%; with Trypanosoma cruzi it was 2.82%; in [5] it was 9.71%. In addition, the Percent Effect is 13% in [6]; -3.51% in the assay filed under Homo sapiens; 0% in assay [7]; 2.56% in [8]; -2.95% in assay [9].

Turning to `O=C(COc1ccccc1)N1CCC[C@]2(C[C@H](OCC3CC3)CO2)C1`, the Percent Effect in assay [1] is -0.456%; in assay [2], 7.79%; in [3], 0.996%; in [4], -3.06%; in the assay with Trypanosoma cruzi, -3.45%; in assay [5] it was 14.8%. In addition, the Percent Effect in assay [6] is 22.1%; in the assay filed under Homo sapiens, 3.98%; in [7], 8.47%; in assay [8], 16.7%; in [9], -7.91%.

Consider `CCCNC(=O)Nc1cc2c(cc1SC)OCCO2`, for which the Percent Effect in assay [1] is -5.72%; in [2], 13.5%; in [3] it was -3.48%; in assay [4], 12.2%; in the assay with Trypanosoma cruzi, 2.93%; in [5] it was 11.2%. Further, the Percent Effect is 10.7% in [6]; -1.29% in the assay filed under Homo sapiens; 8.91% in [7]; 8.54% in [8]; -6.19% in [9].

Values taken from ChEMBL document CHEMBL3988442, “University of Dundee, Small-Polar-MMV Screening Library” (2021).
